Laboratory results reported in the supplement of paper PMC11732987, “Enantioselective OTUD7B fragment discovery through chemoproteomics screening and high-throughput optimisation” (Communications Chemistry, 2025).

Columns and labels:
Assay in all cases: log2 ratio of Biotin-Ahx-Ub-VS probe labelling (fragment/DMSO); higher = less target engagement (more negative = stronger competition), active = hit call of the paper (q ≤ 0.05, log2 ratio ≤ -1)
Conditions in all cases: compound concentration: 200 uM; treatment time: 3 h
[1] = molecular target: T1, ALG13 (UniProt Q9NP73)
T1 sequence (whole entry): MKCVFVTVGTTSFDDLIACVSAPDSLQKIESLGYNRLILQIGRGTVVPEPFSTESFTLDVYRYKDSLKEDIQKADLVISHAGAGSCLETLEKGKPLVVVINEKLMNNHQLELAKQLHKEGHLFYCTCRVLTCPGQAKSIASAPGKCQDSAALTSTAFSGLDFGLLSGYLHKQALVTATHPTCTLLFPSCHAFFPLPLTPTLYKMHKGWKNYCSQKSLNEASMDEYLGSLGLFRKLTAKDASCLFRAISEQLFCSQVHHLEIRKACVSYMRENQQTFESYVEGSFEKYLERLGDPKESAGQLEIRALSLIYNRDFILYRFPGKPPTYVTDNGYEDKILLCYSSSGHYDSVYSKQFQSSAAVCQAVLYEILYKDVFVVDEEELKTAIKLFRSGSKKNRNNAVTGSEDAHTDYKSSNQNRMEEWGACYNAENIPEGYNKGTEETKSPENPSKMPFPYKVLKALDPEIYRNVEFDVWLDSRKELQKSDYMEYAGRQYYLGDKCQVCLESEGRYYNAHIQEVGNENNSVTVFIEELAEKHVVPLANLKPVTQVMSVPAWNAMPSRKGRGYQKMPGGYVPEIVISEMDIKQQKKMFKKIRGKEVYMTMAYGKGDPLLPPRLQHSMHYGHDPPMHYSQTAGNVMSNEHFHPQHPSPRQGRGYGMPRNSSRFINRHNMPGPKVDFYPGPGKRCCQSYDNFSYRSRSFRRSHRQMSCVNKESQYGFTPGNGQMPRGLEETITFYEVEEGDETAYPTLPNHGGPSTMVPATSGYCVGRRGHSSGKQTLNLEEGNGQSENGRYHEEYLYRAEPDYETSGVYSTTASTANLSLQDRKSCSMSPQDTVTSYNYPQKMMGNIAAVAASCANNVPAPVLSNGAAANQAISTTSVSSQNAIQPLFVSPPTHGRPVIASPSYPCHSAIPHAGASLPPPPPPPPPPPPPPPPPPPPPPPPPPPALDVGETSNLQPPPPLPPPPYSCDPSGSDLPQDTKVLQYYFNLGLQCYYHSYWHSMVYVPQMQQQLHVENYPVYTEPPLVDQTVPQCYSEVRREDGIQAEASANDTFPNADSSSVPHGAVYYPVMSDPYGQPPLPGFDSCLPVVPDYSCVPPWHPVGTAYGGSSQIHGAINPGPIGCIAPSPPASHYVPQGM
How it was run: (§1)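 The table lists average log2 ratios of fragment over vehicle, from an unpaired t-test on global-median-normalised Spectronaut label-free quantities. Proteins with ≥2 unique peptides were used. Samples were HEK293T lysate (495 µg) treated in triplicate with fragment at 200 µM or vehicle for 3 h, then with Biotin-Ahx-Ub-VS (0.5 µM final) for 1 h, with labelled DUBs NeutrAvidin-enriched and run by diaPASEF LC-MS/MS.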

[2] = molecular target: ATXN3 (UniProt P54252)
Sequence of ATXN3 (P54252 whole entry): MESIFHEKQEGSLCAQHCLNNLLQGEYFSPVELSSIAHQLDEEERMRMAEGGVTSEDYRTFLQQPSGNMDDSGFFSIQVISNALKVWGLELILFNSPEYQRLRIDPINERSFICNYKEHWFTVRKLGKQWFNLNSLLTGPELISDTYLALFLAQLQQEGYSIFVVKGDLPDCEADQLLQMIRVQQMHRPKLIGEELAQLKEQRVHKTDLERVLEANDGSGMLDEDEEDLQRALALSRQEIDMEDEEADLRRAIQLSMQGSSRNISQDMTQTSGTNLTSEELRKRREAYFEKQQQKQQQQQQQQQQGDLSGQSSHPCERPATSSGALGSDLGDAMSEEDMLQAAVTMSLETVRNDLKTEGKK
How it was run: as §1

[3] = molecular target: T2, BAP1 (UniProt Q92560)
T2 sequence (whole entry): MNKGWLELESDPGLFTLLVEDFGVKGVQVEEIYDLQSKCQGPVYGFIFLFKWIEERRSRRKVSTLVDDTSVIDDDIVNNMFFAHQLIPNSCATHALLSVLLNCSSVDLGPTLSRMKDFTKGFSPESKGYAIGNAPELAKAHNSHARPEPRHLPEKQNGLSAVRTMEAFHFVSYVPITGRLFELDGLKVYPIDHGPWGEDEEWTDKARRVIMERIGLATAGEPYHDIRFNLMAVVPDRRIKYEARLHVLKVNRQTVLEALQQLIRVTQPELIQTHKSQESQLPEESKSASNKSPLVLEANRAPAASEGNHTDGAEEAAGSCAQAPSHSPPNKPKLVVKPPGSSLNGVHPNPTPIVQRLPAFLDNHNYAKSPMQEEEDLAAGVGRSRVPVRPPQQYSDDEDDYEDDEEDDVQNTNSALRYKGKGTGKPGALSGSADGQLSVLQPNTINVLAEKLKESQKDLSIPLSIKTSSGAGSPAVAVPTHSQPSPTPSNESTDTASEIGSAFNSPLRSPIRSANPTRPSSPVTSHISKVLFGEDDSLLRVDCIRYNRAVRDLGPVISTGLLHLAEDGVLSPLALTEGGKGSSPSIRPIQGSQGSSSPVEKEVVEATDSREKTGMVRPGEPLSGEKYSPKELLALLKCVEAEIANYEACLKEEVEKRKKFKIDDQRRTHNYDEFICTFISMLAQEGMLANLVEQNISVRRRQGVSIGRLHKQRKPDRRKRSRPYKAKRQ
How it was run: as §1

[4] = molecular target: EIF3F (UniProt O00303)
Sequence of EIF3F (O00303 whole entry): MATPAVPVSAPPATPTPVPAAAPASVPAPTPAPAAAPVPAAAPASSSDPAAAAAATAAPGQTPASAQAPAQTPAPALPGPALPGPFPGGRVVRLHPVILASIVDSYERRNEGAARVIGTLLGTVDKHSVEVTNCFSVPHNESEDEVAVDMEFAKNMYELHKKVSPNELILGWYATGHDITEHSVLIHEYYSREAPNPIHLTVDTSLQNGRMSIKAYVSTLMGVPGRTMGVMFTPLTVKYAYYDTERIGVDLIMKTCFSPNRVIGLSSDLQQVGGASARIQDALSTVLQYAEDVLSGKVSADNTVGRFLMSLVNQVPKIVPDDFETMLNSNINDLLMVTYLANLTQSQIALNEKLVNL
How it was run: as §1

[5] = molecular target: EIF3H (UniProt O15372)
Sequence of EIF3H (O15372 whole entry): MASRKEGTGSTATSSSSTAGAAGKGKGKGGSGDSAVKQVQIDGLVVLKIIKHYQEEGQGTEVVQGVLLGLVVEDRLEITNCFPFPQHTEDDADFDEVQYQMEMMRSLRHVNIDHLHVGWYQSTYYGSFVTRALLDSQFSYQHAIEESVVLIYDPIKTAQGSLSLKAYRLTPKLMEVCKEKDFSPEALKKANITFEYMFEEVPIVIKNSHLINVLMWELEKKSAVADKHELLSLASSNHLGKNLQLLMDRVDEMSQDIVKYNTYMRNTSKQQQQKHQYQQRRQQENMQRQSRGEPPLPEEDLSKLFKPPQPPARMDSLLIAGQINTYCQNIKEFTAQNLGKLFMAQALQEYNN
How it was run: as §1

[6] = molecular target: T3, FAM105A (UniProt Q9NUU6)
T3 sequence (whole entry): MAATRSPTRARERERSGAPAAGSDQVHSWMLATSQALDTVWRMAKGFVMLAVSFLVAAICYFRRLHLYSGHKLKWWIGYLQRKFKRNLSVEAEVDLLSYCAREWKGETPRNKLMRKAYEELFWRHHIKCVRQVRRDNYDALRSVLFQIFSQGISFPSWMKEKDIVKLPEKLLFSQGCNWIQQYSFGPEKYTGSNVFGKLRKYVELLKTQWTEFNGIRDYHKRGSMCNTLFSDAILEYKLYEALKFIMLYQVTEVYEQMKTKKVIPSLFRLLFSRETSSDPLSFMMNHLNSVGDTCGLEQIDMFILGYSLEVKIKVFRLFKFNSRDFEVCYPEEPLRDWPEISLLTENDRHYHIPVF
How it was run: as §1

[7] = molecular target: OTUB1 (UniProt Q96FW1)
Sequence of OTUB1 (Q96FW1 whole entry): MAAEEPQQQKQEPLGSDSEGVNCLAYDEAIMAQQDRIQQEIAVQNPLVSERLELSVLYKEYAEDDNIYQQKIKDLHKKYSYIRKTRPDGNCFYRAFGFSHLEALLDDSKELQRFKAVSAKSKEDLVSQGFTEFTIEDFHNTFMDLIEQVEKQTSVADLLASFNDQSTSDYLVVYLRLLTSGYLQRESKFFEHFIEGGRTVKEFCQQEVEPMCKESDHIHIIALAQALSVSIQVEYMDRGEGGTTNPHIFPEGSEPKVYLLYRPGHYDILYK
How it was run: as §1

[8] = molecular target: T4, OTUD4 (UniProt Q01804)
T4 sequence (whole entry): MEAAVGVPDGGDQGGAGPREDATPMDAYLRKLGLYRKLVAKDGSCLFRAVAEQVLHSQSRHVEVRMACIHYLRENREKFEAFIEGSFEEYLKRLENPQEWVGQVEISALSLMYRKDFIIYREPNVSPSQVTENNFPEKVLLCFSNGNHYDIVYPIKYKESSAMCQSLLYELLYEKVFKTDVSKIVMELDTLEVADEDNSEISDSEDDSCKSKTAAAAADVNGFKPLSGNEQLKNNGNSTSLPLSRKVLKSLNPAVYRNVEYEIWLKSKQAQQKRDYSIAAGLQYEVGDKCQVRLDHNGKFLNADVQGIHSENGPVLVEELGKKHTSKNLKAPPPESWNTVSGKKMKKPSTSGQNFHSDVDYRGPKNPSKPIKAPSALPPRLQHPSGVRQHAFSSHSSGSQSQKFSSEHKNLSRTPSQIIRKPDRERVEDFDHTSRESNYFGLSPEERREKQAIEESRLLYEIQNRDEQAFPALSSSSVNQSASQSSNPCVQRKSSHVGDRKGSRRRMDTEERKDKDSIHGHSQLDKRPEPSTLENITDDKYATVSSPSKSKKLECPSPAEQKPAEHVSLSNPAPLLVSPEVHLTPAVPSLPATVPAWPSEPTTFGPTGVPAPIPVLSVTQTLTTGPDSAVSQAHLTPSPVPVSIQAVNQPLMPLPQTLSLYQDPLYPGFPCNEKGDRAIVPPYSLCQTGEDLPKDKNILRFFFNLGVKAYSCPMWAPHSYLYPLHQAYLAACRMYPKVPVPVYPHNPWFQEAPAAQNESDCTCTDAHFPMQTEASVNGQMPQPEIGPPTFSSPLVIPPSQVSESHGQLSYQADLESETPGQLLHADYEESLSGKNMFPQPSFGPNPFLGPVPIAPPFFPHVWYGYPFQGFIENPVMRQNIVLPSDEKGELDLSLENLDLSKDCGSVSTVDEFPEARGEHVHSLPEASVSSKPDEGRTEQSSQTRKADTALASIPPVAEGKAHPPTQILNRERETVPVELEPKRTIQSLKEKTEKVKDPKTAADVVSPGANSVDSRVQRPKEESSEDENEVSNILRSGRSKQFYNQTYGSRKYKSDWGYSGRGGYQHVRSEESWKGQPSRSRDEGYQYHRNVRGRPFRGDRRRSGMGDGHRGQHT
How it was run: as §1

[9] = molecular target: T5, OTUD5 (UniProt Q96G74)
T5 sequence (whole entry): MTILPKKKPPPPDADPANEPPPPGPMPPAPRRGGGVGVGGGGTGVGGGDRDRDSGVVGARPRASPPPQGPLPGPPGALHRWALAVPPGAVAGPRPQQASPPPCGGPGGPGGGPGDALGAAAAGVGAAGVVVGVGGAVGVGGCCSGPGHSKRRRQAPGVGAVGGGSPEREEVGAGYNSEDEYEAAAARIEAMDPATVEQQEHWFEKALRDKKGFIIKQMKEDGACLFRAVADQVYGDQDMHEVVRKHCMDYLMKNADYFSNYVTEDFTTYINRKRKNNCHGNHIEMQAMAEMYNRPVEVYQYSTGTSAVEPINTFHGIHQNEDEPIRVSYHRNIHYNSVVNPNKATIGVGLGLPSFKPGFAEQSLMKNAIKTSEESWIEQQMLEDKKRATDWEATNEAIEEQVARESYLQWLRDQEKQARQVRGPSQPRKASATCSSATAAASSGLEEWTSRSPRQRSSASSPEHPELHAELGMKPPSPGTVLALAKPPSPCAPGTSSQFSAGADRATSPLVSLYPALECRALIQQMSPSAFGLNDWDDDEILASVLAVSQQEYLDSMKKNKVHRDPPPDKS
How it was run: as §1

Measured: log2 ratio of Biotin-Ahx-Ub-VS probe labelling

NC(=O)C1CCCN(C(=O)CCl)C1 (centres undefined)
inactive: [1] 0.0966 | [2] -0.171 | [3] -0.437 | [4] -0.000958 | [5] 0.225 | [6] 0.217 | [7] -0.301 | [8] 0.0344 | [9] -0.159
